Measurements published in PubChem BioAssay AID1159580 (chemical genetic matrix, 2015).
“And” between values parts separate entries of the source, which are not always exact repeats. Identical values can stand only once. Screen size: about 5,500 compounds; about 2,000 (36%) were called active. About 18% were inconclusive and are not listed. Rule as the data show it: active = normalized growth mostly below about 0.91 (no sharp cut-off); inconclusive = no clear call, values can overlap the other calls; inactive = mostly above about 0.92. This is one part of the list.

Test: chemical genetic growth profiling, strain panel (AID 1159580);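 also: tested at 20 µM; growth read once vehicle control cultures reached saturation at 30 °C; 1 = growth at the plate median or of vehicle wells; lower values mean less growth of the strain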
Settings: growth OD
[1] = S. cerevisiae deletion strains, locus YAL013W, strain DEP1, stronger effect = lower value
[2] = S. cerevisiae deletion strains, locus YAL040C, strain CLN3, stronger effect = lower value
[3] = S. cerevisiae deletion strains, locus YDR363W, strain ESC2, stronger effect = lower value
[4] = S. cerevisiae deletion strains, locus YER002W, strain NOP16, stronger effect = lower value
[5] = S. cerevisiae deletion strains, locus YMR263W, strain SAP30, stronger effect = lower value
[6] = S. cerevisiae deletion strains, locus YNL175C, strain NOP13, stronger effect = lower value
[7] = S. cerevisiae deletion strains, locus YNL197C, strain WHI3, stronger effect = lower value
[8] = S. cerevisiae deletion strains, locus YNL224C, strain SQS1, stronger effect = lower value
[9] = S. cerevisiae deletion strains, locus YOR083W, strain WHI5 (second series), stronger effect = lower value
[10] = S. cerevisiae deletion strains, locus YDR150W, strain NUM1, stronger effect = lower value
[11] = S. cerevisiae deletion strains, locus YGR229C, strain SMI1, stronger effect = lower value
[12] = S. cerevisiae deletion strains, locus YNL153C, strain GIM3, stronger effect = lower value
[13] = S. cerevisiae deletion strains, locus YNL322C, strain KRE1, stronger effect = lower value
[14] = S. cerevisiae deletion strains, locus YPL055C, strain LGE1, stronger effect = lower value

Measured: normalized growth

CCN(c1nc(N)c(C(=O)N=C(N)N)nc1Cl)C(C)C
inactive: [1] 1 | [2] 1 | [3] 0.989 | [4] 1.04 | [5] 1 | [6] 1.04 | [7] 1.02 | [8] 1.06 | [9] 1.02

CN(C)c1nc(N)c(C(=O)N=C(N)N)nc1Cl
inactive: [1] 1.01 | [2] 1 | S. cerevisiae deletion strains, locus YBR021W, strain FUR4, stronger effect = lower value 1.01 | S. cerevisiae deletion strains, locus YBR229C, strain ROT2, stronger effect = lower value 1.01 | S. cerevisiae deletion strains, locus YCL029C, strain bik1, stronger effect = lower value 1.01 | S. cerevisiae deletion strains, locus YDL035C, strain GPR1, stronger effect = lower value 1.03 | S. cerevisiae deletion strains, locus YDL074C, strain BRE1, stronger effect = lower value 0.983 | S. cerevisiae deletion strains, locus YDL101C, strain DUN1, stronger effect = lower value 1.01 | S. cerevisiae deletion strains, locus YDL134C, strain PPH21, stronger effect = lower value 0.999 | S. cerevisiae deletion strains, locus YDL185W, strain tfp1, stronger effect = lower value 1.01 | S. cerevisiae deletion strains, locus YDL192W, strain arf1, stronger effect = lower value 1.01 | S. cerevisiae deletion strains, locus YDR101C, strain arx1, stronger effect = lower value 1 | [10] 0.982 and 0.999 | S. cerevisiae deletion strains, locus YDR162C, strain NBP2, stronger effect = lower value 0.985 | S. cerevisiae deletion strains, locus YDR318W, strain mcm21, stronger effect = lower value 1.02 | [3] 1 | S. cerevisiae deletion strains, locus YDR388W, stronger effect = lower value 1 | S. cerevisiae deletion strains, locus YDR502C, strain sam2, stronger effect = lower value 0.983 | S. cerevisiae deletion strains, locus YEL061C, strain CIN8, stronger effect = lower value 1.01 | [4] 1.01 | S. cerevisiae deletion strains, locus YER110C, stronger effect = lower value 1.02 | S. cerevisiae deletion strains, locus YER155C, strain BEM2, stronger effect = lower value 1.01 | S. cerevisiae deletion strains, locus YER167W, strain BCK2, stronger effect = lower value 1.02 | S. cerevisiae deletion strains, locus YGL078C, strain dbp3, stronger effect = lower value 0.989 | S. cerevisiae deletion strains, locus YGL086W, strain mad1, stronger effect = lower value 1.02 | S. cerevisiae deletion strains, locus YGL248W, strain PDE1, stronger effect = lower value 1 | S. cerevisiae deletion strains, locus YGR078C, strain PAC10, stronger effect = lower value 0.99 | S. cerevisiae deletion strains, locus YGR135W, strain pre9, stronger effect = lower value 0.967 | [11] 1 | S. cerevisiae deletion strains, locus YGR252W, strain gcn5, stronger effect = lower value 1.02 | S. cerevisiae deletion strains, locus YHR030C, strain SLT2, stronger effect = lower value 1.01 | S. cerevisiae deletion strains, locus YHR079C, strain IRE1 (second series), stronger effect = lower value 1.01 | S. cerevisiae deletion strains, locus YHR094C, strain hxt1, stronger effect = lower value 0.998 | S. cerevisiae deletion strains, locus YHR129C, strain ARP1, stronger effect = lower value 1.01 | S. cerevisiae deletion strains, locus YHR200W, strain rpn10, stronger effect = lower value 1 | S. cerevisiae deletion strains, locus YIL066C, strain RNR3, stronger effect = lower value 1.02 | S. cerevisiae deletion strains, locus YIL073C, strain SPO22, stronger effect = lower value 1.07 | S. cerevisiae deletion strains, locus YIL125W, strain kgd1, stronger effect = lower value 1 | S. cerevisiae deletion strains, locus YIR030C, strain dcg1, stronger effect = lower value 0.998 | S. cerevisiae deletion strains, locus YJL095W, strain BCK1, stronger effect = lower value 0.997 | S. cerevisiae deletion strains, locus YJL134W, strain LCB3, stronger effect = lower value 1 | S. cerevisiae deletion strains, locus YJL168C, strain set2, stronger effect = lower value 1 | S. cerevisiae deletion strains, locus YJL187C, strain SWE1 (second series), stronger effect = lower value 0.988 | S. cerevisiae deletion strains, locus YJR043C, strain POL32, stronger effect = lower value 1.03 | S. cerevisiae deletion strains, locus YJR075W, strain HOC1, stronger effect = lower value 1.01 | S. cerevisiae deletion strains, locus YKL009W, strain mrt4, stronger effect = lower value 1.06 | S. cerevisiae deletion strains, locus YKL068W, stronger effect = lower value 0.997 | S. cerevisiae deletion strains, locus YKL085W, strain MDH1 (second series), stronger effect = lower value 1.01 | S. cerevisiae deletion strains, locus YKL085W, strain MDH1, stronger effect = lower value 1.01 | S. cerevisiae deletion strains, locus YKL190W, strain CNB1, stronger effect = lower value 1.01 | S. cerevisiae deletion strains, locus YKR001C, strain vps1, stronger effect = lower value 1.02 | S. cerevisiae deletion strains, locus YLR039C, strain RIC1, stronger effect = lower value 1.06 | S. cerevisiae deletion strains, locus YLR058C, strain SHM2, stronger effect = lower value 1.01 | S. cerevisiae deletion strains, locus YLR102C, strain apc9, stronger effect = lower value 1 | S. cerevisiae deletion strains, locus YLR262C, strain YPT6, stronger effect = lower value 1.04 | S. cerevisiae deletion strains, locus YLR268W, strain sec22, stronger effect = lower value 0.988 | S. cerevisiae deletion strains, locus YLR330W, strain CHS5, stronger effect = lower value 1.01 | S. cerevisiae deletion strains, locus YLR342W, strain FKS1 (second series), stronger effect = lower value 1.07 | S. cerevisiae deletion strains, locus YLR371W, strain rom2, stronger effect = lower value 1.01 | S. cerevisiae deletion strains, locus YLR418C, strain cdc73, stronger effect = lower value 0.925 | S. cerevisiae deletion strains, locus YML016C, strain PPZ1, stronger effect = lower value 1 | S. cerevisiae deletion strains, locus YML032C, strain rad52, stronger effect = lower value 1.03 | S. cerevisiae deletion strains, locus YML124C, strain tub3, stronger effect = lower value 0.999 | S. cerevisiae deletion strains, locus YMR078C, strain ctf18, stronger effect = lower value 1.01 | S. cerevisiae deletion strains, locus YMR223W, strain ubp8, stronger effect = lower value 1.02 | [5] 0.988 | S. cerevisiae deletion strains, locus YMR307W, strain GAS1, stronger effect = lower value 1.06 | S. cerevisiae deletion strains, locus YNL067W, strain RPL9B, stronger effect = lower value 0.986 | S. cerevisiae deletion strains, locus YNL128W, strain TEP1, stronger effect = lower value 1.01 | [12] 0.999 and 0.967 | [6] 1.01 | [7] 1 | [8] 1.01 | S. cerevisiae deletion strains, locus YNL233W, strain BNI4, stronger effect = lower value 0.989 | S. cerevisiae deletion strains, locus YNL250W, strain rad50, stronger effect = lower value 1.01 | S. cerevisiae deletion strains, locus YNL271C, strain bni1, stronger effect = lower value 1.01 | S. cerevisiae deletion strains, locus YNL298W, strain CLA4, stronger effect = lower value 1.01 | S. cerevisiae deletion strains, locus YNL307C, strain MCK1, stronger effect = lower value 1.02 | [13] 1.01 | S. cerevisiae deletion strains, locus YNR052C, strain pop2, stronger effect = lower value 1.02 | S. cerevisiae deletion strains, locus YOL006C, strain TOP1, stronger effect = lower value 0.981 | S. cerevisiae deletion strains, locus YOL012C, strain htz1 1.37 | S. cerevisiae deletion strains, locus YOL147C, strain pex11, stronger effect = lower value 1.01 | S. cerevisiae deletion strains, locus YOR061W, strain CKA2, stronger effect = lower value 1.01 | S. cerevisiae deletion strains, locus YOR069W, strain VPS5, stronger effect = lower value 1.01 | [9] 1.01 | S. cerevisiae deletion strains, locus YOR136W, strain idh2, stronger effect = lower value 1 | S. cerevisiae deletion strains, locus YOR144C, strain elg1, stronger effect = lower value 1 | S. cerevisiae deletion strains, locus YOR184W, strain ser1, stronger effect = lower value 1.05 | S. cerevisiae deletion strains, locus YOR316C, strain cot1, stronger effect = lower value 1 | [14] 0.956 | S. cerevisiae deletion strains, locus YPL241C, strain CIN2, stronger effect = lower value 0.999 | S. cerevisiae deletion strains, locus YPR119W, strain clb2, stronger effect = lower value 0.988 | S. cerevisiae deletion strains, locus YPR141C, strain kar3, stronger effect = lower value 0.999 | S. cerevisiae deletion strains, locus YPR163C, strain tif3, stronger effect = lower value 0.999 | S. cerevisiae deletion strains, locus YPR167C, strain met16, stronger effect = lower value 1 | S. cerevisiae deletion strains, strain wtn01, stronger effect = lower value 0.997 | S. cerevisiae strains, strain wild type, stronger effect = lower value 1.01

NC(=NCc1ccccc1)NC(=O)c1nc(Cl)c(N)nc1N
inactive: [2] 1 | [10] 1.02 | [3] 0.994 | [4] 1.01 | [11] 0.999 | [12] 0.993 | [6] 1.01 | [7] 0.996 | [8] 1.02 | [13] 1.01 | [9] 0.965 | [14] 1.01
